Source: PubChem BioAssay
Shown are actives, neighbours in structure and some others; about 3% of the full set was active somewhere.
TSG101-PTAP inh: qHTS Assay for Iinhibitors of HIV-1 Budding by Blocking the Interaction of PTAP/TSG101. Tumor susceptibility gene 101 protein (Homo sapiens), Q99816. Fluorescence polarization, FITC-PTAP peptide / Tsg101 binding. Potency, µM (highest dose often 115 µM), for the others: at the top dose activity change, negative = inhibition, most hits filed as inhibitors. 340,000 tested, under 10 active; active = well fitted inhibition curve with a large enough effect in the main read-out, with a control signal flat, not every such curve was filed as active; inconclusive = small, poorly fitted or top-dose-only effect, or effect the other way, or a change in a side signal; inactive = no such curve, though single readings can be large or run the other way; note: % of control where 0% means no effect
Target sequence (Q99816 whole entry, looked up): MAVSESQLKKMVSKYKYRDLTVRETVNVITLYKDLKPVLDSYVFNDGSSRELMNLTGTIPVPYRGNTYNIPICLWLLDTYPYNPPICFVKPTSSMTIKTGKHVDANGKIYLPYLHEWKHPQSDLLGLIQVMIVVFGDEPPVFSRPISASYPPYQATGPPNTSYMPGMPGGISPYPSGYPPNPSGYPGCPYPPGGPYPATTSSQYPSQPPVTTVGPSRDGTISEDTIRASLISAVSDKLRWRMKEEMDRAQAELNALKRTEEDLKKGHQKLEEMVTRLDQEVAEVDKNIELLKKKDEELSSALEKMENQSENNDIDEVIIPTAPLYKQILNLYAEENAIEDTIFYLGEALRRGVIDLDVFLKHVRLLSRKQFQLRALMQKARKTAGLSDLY
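Compounds were pin-transferred onto Tsg101 binding domain (10 uM final) in HEPES pH 7.5 buffer, then FITC-PTAP peptide was added at 50 nM final. After 20 min at RT, polarization reported peptide displacement across a qHTS concentration series.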
VDR inh: Inhibitors of the vitamin D receptor (VDR): qHTS | VDR-SRC2-3 peptide fluorescence polarization, 2 h | Vitamin D3 receptor (Homo sapiens), P11473 | 400,000 compounds, 0.93% hits | Potency, µM, for inactives: max response, negative = inhibition, usual class: inhibitors; note: % is set by controls: 0 for no effect and ±100 for the full control effect
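Signal is fluorescence polarization, reporting how far test compounds block the interaction of VDR with the SRC2-3 coregulator peptide after a 2 h room-temperature incubation.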
USP1 inh: Inhibitors of USP1/UAF1: Primary Screen; Ubiquitin carboxyl-terminal hydrolase 1 (Homo sapiens), O94782; recombinant USP1/UAF1, Ub-Rhodamine cleavage fluorescence; Potency, µM (series often up to 57.1 µM), without a hit: at the top dose activity change, negative = inhibition, hits mostly inhibitors; 390,000 compounds, 0.23% hits; AID 743255, 2014; note: % is set by controls: 0 for no effect and ±100 for the full control effect; nearly all actives have a fitted effect of over 60% in size
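In this screen, compounds sit with the deubiquitinase complex (1nM) for 15 min at room temperature before Ub-Rho is added at 150nM final. Fluorescence rise is then followed for 6 reads every 60 seconds.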
PLK1 PBD block: qHTS for Inhibitors of PLK1-PDB (polo-like kinase 1 - polo-box domain): Primary Screen; Plk1 PBD binding of FITC phosphopeptide, fluorescence polarization; Potency, µM, inactives show max response, negative = inhibition, hits mostly inhibitors; 360,000 compounds, 2.8% hits; note: series mostly up to about 57 µM; % is set by controls: 0 for no effect and ±100 for the full control effect; nearly all actives have a fitted effect of over 65% in size
GCN5L2 inh: qHTS Assay for Inhibitors of GCN5L2; Potency, µM (top dose mostly 58.9 µM), without a hit: at the top dose activity change, negative = inhibition, usual class: inhibitors; GCN5L2 HAT assay, ThioGlo1 CoA-SH fluorescence; Histone acetyltransferase KAT2A (Homo sapiens), Q92830; 390,000 compounds, 0.21% hits; note: % is set by controls: 0 for no effect and ±100 for the full control effect
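GCN5L2 (20 nM) in 50mM HEPES pH 7.5, 0.1mM EDTA, 0.01% Tween-20 preincubated 15 min with compounds at room temperature. Reaction started with H3(1-25) 75uM, acetyl-CoA 70uM, ThioGlo1 50uM; CoA-thiol fluorescence (Ex340/Em540) read at 0 and 20 min.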
* marks the source's active call; other numbers are inactive results; ? = inconclusive; · = no result shown; ! = a repeat was not active. Unless noted, calls come from the whole dose curve; as a rule, active = well fitted curve in the direction sought with a large enough effect; inconclusive = small, poorly fitted or top-dose-only effect, or another doubt; inactive = no such curve, though single readings can be large; an effect the other way counts as inactive or inconclusive. Potency is the fitted concentration of half-maximal effect.

SMILES	TSG101-PTAP inh	VDR inh	USP1 inh	PLK1 PBD block	GCN5L2 inh
COc1ccc(C(=O)NCCn2cc(SCC(=O)NCc3ccco3)c3ccccc32)cc1	-1.5%	-25.4%	-9.0%	2.99µM*	-2.0%
COc1cc(OC)c(OC)cc1/C=C1/C(=O)N=C(N)N1C	-4.6%	?	-14.7%	21.2µM*	-1.1%
O=C(O)c1cnc(-c2ccccc2)nc1Sc1ccc(Cl)cc1	-3.6%	-1.8%	-5.0%	21.2µM*	-1.0%
O=C(Oc1ccc(Cl)c2cccnc12)c1cccc([N+](=O)[O-])c1	-1.5%	-14.8%	-11.1%	1.3%	-3.0%
CCOC(=O)/C(C#N)=N/Nc1ccc(S(=O)(=O)N2CCc3ccccc32)cc1	-1.2%	-14.5%	-23.6%	-1.7%	-11.3%
Cc1c(C)[n+](=O)c2c(n1[O-])C(Br)CCC2Br (stereo unspecified)	-2.3%	5.7%	-9.7%	-10.6%	-1.0%
O=C(COC(=O)C1c2ccccc2Oc2ccccc21)NC1CCS(=O)(=O)C1 (stereo unspecified)	-3.0%	?	-6.7%	11.9µM*	-15.2%
Cn1nc(C(F)(F)F)cc1Oc1ncc(C(F)(F)F)cc1Cl	-1.7%	1.41µM*	-1.6%	-12.4%	-15.0%
CC1C(=O)N(Cc2cn(Cc3ccco3)nn2)CCS(=O)(=O)N1Cc1ccc(-c2ccccc2Cl)cc1 (stereo unspecified)	·	·	·	-18.3%	·
CCN(CC)c1ccc(NC(=O)c2ccc(=O)[nH]c2)cc1S(=O)(=O)Nc1ccccc1OC	-0.7%	31.6µM*	-23.9%	4.74µM*	?
O=C(NCC1CC1)c1ccc(Nc2nc3ccc(Br)cc3[nH]2)cc1	-4.7%	-8.0%	-27.7%	10.6µM*	-25.5%
CCOC(=O)c1ccc(S(=O)(=O)N2CCC(N3CCCCCC3)CC2)cc1	·	·	-27.3%	-6.3%	·
Cc1ccc(CNC(=O)CN2C(=O)C3CCCCN3c3ccc(C(=O)N(C)C)cc32)cc1 (stereo unspecified)	·	6.2%	-20.8%	·	-12.4%
CCOc1ccc(N(CC)C(=O)COc2cc(=O)n(CC)c3ccccc23)cc1	-8.0%	-23.1%	-10.3%	26.7µM*	1.9%
N[C@H](Cn1ccc(=O)n(Cc2ccccc2C(=O)O)c1=O)C(=O)O	·	1.3%	·	·	-10.4%
CCCCc1ccc(NC(=S)Nc2ccc(Nc3ccc(OC)cc3)cc2)cc1	0.6%	-28.0%	-2.3%	15µM*	51.7%
COC(=O)C1Sc2[nH]c(=O)sc2C(c2ccc(Cl)cc2)C1C(=O)OC (stereo unspecified)	-13.2%	-7.4%	1.8%	?	-7.7%
CCOC(=O)C1=C(COC(=O)/C=C/c2ccco2)NC(=O)NC1C (stereo unspecified)	-6.6%	-20.2%	-10.5%	?	-15.9%
CCc1c(C)sc(NC(=O)c2cc(-c3ccc(OC)c(OC)c3)on2)c1C#N	-5.5%	-26.6%	?	-12.8%	2.7%
O=C(c1ccncc1)N1CCC[C@@]2(CCN(c3cccc(-c4ccccc4)c3)C2)C1	·	39.8µM*	·	·	-3.1%
Cc1ccc(-n2c(N)c(C(N)=O)sc2=S)cc1	-1.7%	70.8µM*	-5.5%	5.97µM*	?
CC(=C\c1ccccc1)/C=C1/SC(=S)N(C(C(=O)O)C(C)C)C1=O (stereo unspecified)	-4.0%	?	-21.1%	29.9µM*	?
CCn1nc(C)cc1C(=O)Sc1ccc(Cl)cc1Cl	-3.1%	79.4µM*	-9.0%	18.9µM*	-1.0%
COC(=O)C1=C(C)NC(C)=C([N+](=O)[O-])[C@@H]1c1ccccc1C(F)(F)F	·	-5.5%	·	·	1.0%
CC1NC(=O)c2ccccc2-n2c1nc1cc(F)ccc1c2=O (stereo unspecified)	·	·	·	·	3.2%
SMILES	TSG101-PTAP inh	VDR inh	USP1 inh	PLK1 PBD block	GCN5L2 inh
COc1ccccc1/C=C/C=C1\Oc2c(ccc(O)c2CN(C)C)C1=O	?	-12.0%	25.1µM*	7.2%	-17.9%
Cc1cccc(C)c1OC(=O)CSc1nnc(CNC(=O)c2ccccc2)o1	·	12.5%	8.8%	·	-12.3%
CCOc1ccc(-c2nn(-c3ccccc3)cc2/C=C2\SC(=S)N(C3CCS(=O)(=O)C3)C2=O)cc1 (stereo unspecified)	?	-26.3%	?	?	-3.0%
Nc1ccn([C@@H]2O[C@H](CNCc3cc(Cl)ccc3OCc3ccc(Cl)cc3)[C@@H](O)[C@H]2O)c(=O)n1	·	·	-2.6%	-21.0%	·
C[C@H](NC(=O)C1CC(=O)N(c2ccc3c(c2)OCCO3)C1)C(=O)NC1CCCC1 (stereo partly specified)	-1.1%	4.2%	-27.1%	4.5%	-4.4%
N#CC(C#N)=C(N)/C(C#N)=C/c1cc(O)c(O)c(O)c1	37.3%	39.8µM*!	-25.8%	46.2%	-9.5%
CNC(=O)N(O)C1N(/N=C/c2ccc(SC)cc2)C(=S)SC1(C)C (stereo unspecified)	-5.8%	9.0%	-13.2%	-7.7%	-5.7%
OC1(c2cccc(C(F)(F)F)c2)CCNCC1	-3.1%	-9.2%	-13.1%	-0.4%	-3.7%
O=C(Nc1ccccc1)c1sc2cc(C(F)(F)F)cnc2c1-c1cccs1	2.2%	?	-22.3%	2.99µM*	-2.1%
O=C(O)c1cccc(NS(=O)(=O)c2ccc3c(c2)C(=O)c2ccccc2C3=O)c1	-3.5%	-15.3%	-27.9%	-6.4%	-20.4%
Cc1ccc(S(=O)(=O)N(C)C[C@H]2Oc3cc(C#Cc4ccccc4)ccc3S(=O)(=O)N([C@H](C)CO)C[C@@H]2C)cc1	·	·	-20.7%	-0.1%	·
Cc1ccc(-n2nc3c(=O)n(CC(=O)NCCC(C)C)nc(C)c3c2C)cc1	·	8.2%	-2.0%	·	-2.5%
O=C1OC(c2cccs2)=N/C1=C/c1ccc(-c2cccc(C(=O)O)c2)o1	?	79.4µM*	-19.4%	19.4%	-22.4%
c1cc(-c2ccsc2)n2cnnc2c1	·	·	·	-9.6%	·
Cc1nc(SC2CC(=O)N(c3ccccc3)C2=O)n[nH]1 (stereo unspecified)	0.1%	-0.5%	-0.9%	29.9µM*	1.5%
CC1CCc2c(sc3ncnc(SCC(=O)Nc4ccc(C(=O)O)cc4)c23)C1 (stereo unspecified)	-7.3%	1.8%	-9.6%	59.7µM*	-4.8%
COc1ccc(S(=O)(=O)N2CCOCC2)cc1NC(=O)CCc1cc(OC)c(OC)c(OC)c1	-3.9%	-1.7%	-12.4%	-11.0%	2.0%
NC(CS)C(=O)O (stereo unspecified)	·	44.7µM*	·	·	11.2%
CCC(=O)Nc1nc(-c2ccc3c(c2)OCCO3)cs1	-0.1%	9.0%	-26.3%	-6.7%	-1.6%
O=C(CCC1CCCN(C(=O)CC2=CCCCC2)C1)N1CCN(c2ccccn2)CC1 (stereo unspecified)	-1.6%	79.4µM*	-12.4%	8.44µM*	0.8%
COc1ccc(/C=C2/C(=O)N=C(N)N2C)cc1OC	2.1%	16.2%	3.1%	0.9%	-15.2%
